The source of these data is PubChem BioAssay AID504834 (National Center for Advancing Translational Sciences (NCATS), 2011).

About 22,000 (6.9%) of roughly 320,000 compounds were called active. A call without a number means that no potency is given here. Inconclusive results (about 27%) are left out. The call rests on the fitted dose curve; in most records, active means well fitted inhibition curve with a large enough effect; inconclusive means small, poorly fitted or top-dose-only effect, or another doubt; inactive means no such curve, though single readings can be large or run the other way. For the sample, actives were picked, then their nearest neighbours and some compounds at random.
Potency means the concentration at half of the fitted maximal effect.

The nature of the experiment: Primary qHTS for delayed death inhibitors of the malarial parasite plastid, 96 hour incubation. As to conditions: P. falciparum luciferase reporter growth; series mostly up to 28.7 µM. A digest of the protocol: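 Parasite growth measured via integrated firefly luciferase reporter in P. falciparum. Infected erythrocytes at 2% hematocrit, 0.05% parasitemia final were treated 96 hours at 37 C under 5% CO2, and luminescence was read.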
On the technique in general: In qHTS, concentration-response curves come from the screen itself.
Turning to `Cc1nc2c(C(=O)NCc3ccc4c(c3)OCO4)c[nH]n2c(=O)c1Cc1ccccc1F`, the Potency entry was “inactive”.

Turning to `O=C(O)c1ccccc1C(=O)Nc1ccccc1[N+](=O)[O-]`, the Potency entry is “inactive”. With `CC1=C(C(=O)OCC2CCCCC2)C(c2ccc(F)cc2)NC(=O)N1` (stereo not drawn), the Potency result was “inactive”.

Turning to `COc1ccc(CCNC(=O)CCn2c(=O)oc3ccccc32)cc1OC`, the Potency entry is “inactive”. Still for that read-out and setting: then `Cc1ccc(S(=O)(=O)CC(=O)NC(C)c2ccccc2)cc1` (stereo not drawn), with “inactive”; and `COCCNC(=S)N(CCc1c(C)[nH]c2ccc(C)cc12)Cc1cccnc1`, with 1.65 µM (active). For the compound `Cc1noc(C)c1C(=O)NCC1COc2ccccc2O1` (stereo not drawn), the Potency entry is “inactive”. For the compound `CCOc1ccc(-c2nc(N)ncc2-c2ccccc2OC)c(O)c1`, the Potency result is “inactive”.

Turning to `COc1ccc(CCNS(=O)(=O)c2cccc([N+](=O)[O-])c2)cc1`, the Potency entry is “inactive”. Still for that read-out and setting: the result for `COc1ccc(Cc2nnnn2CC(=O)O)cc1` reads 1.65 µM (active); that for `CC(C)(C)c1ccc(S(=O)(=O)N2CCN(C(=O)c3ccc4c(c3)C(=O)N(Cc3ccncc3)C4=O)CC2)cc1`, “inactive”. Same read-out and setting: then `Nc1c(C(=O)NCc2ccccc2)nnn1Cc1cccc(Cl)c1`, with “inactive”. As to `CCCSc1nc2sc3c(c2c(=O)n1-c1ccc(OC)cc1)CCN(C)C3`, the Potency is 4.65 µM (active).

In the case of `O=C(N/N=C/c1ccc(O)c2ccccc12)c1cccnc1`, the Potency entry is “inactive”. Still for that read-out and setting: the result for `O=C(CN1CCCCC1)Nc1ccc(Br)cc1C(=O)c1ccccc1Cl` reads 1.85 µM (active); that for `CC(=O)N1c2ccc(S(=O)(=O)N(C)CC(=O)N(C)Cc3ccccc3)cc2CC1C` (stereo not drawn), “inactive”. Same read-out and setting: the result for `CCOc1ccccc1N1CCN(C(=S)Nc2ccc(S(N)(=O)=O)cc2)CC1` reads “inactive”; that for `Cc1ccc2cccc(OCCCOc3ccccc3CO)c2n1`, “inactive”. The same measure, in the same setting: the result for `COc1ccc(CNC(=O)CSc2n[nH]c(N)n2)cc1OC` reads “inactive”; that for `O=C(O)c1ccccc1NC(=O)c1ccccc1-c1ccccc1C(=O)O`, “inactive”; that for `Cc1nnsc1C(=O)NCc1c(F)cccc1Cl`, “inactive”. On to `CCS(=O)(=O)NCCc1ccc(OC)c(OC)c1`, for which the Potency result is “inactive”. The same measure, in the same setting: the result for `COc1ccc(NC(=O)NCc2ccc3c(c2)OCO3)c(OC)c1` reads “inactive”. Consider `COCCNC(=S)N(Cc1cccnc1)Cc1ccc(OC)c(OC)c1`, for which the Potency result was “inactive”.

For the compound `COc1cc2c(cc1NC(=O)COC(=O)/C=C/c1ccccc1)oc1ccccc12`, the Potency entry was “inactive”. Same read-out and setting: the result for `O=C(N/N=C/c1c[nH]c2ccccc12)c1cc2ccccc2o1` reads “inactive”.

For the compound `Cc1ccc2c(=O)cc(C(=O)NCCc3ccc(S(N)(=O)=O)cc3)oc2c1C`, the Potency result was “inactive”. On the same count and under the same terms, then `CC(CN1CCOCC1)OC(=O)c1ccc(Cl)cc1Cl` (stereo not drawn), with “inactive”.

In the case of `COc1cccc(CN(C)CC(=O)NCc2ccccc2Cl)c1OC`, the Potency entry was “inactive”. Still for that read-out and setting: the result for `CN(C(=O)CN1C(=O)CCSc2ccc(S(=O)(=O)N3CCCC3)cc21)c1ccccc1` reads “inactive”; that for `COc1ccc(N=Nc2ccc(O)c(P(=O)(c3ccccc3)c3ccccc3)c2)cc1`, “inactive”; that for `COc1ccc2c(c1)C(C)=CC(C)(C)N2C(=O)Nc1ccccc1`, 10.4 µM (active). On the same count and under the same terms, then `COCCNC(=O)C1CCN(C(=O)C2CC(=O)N(c3ccc(C)cc3)C2)CC1` (stereo not drawn), with “inactive”. The same measure, in the same setting: then `Cc1ccc(/C=C/C(=O)OCC(=O)Nc2cccnc2Cl)cc1`, with “inactive”; and `O=C1Nc2cc(C(=O)N3CCN(c4ccc(F)cc4)CC3)ccc2NC1CSCc1cccc(F)c1` (stereo not drawn), with “inactive”; and `O=C(NCCCN1CCCCCC1)C1CC(=O)N(C2CCCC2)C1` (stereo not drawn), with 3.7 µM (active).

Take `CCOc1ccc(C(CC(=O)O)NC(=O)Cc2ccccc2)cc1OC` (stereo not drawn): the Potency result was “inactive”.

Consider `Cn1c(SCC(=O)N2CCCC2)nnc1-c1ccc2c(c1)OCO2`, for which the Potency entry is “inactive”.

Consider `CCCn1c(=O)c2c(C(F)(F)F)cc(-c3cccs3)nc2n(CCC)c1=O`, for which the Potency entry was “inactive”.

For the compound `Cc1nc(/N=C(\N)NC(=O)NC2CCCCC2)nc2ccccc12`, the Potency is 3.29 µM (active). The same measure, in the same setting: the result for `CC(=O)NC(CC(=O)O)c1ccc(F)cc1` (stereo not drawn) reads “inactive”; that for `O=CN1CCN(C(=O)c2ccc(Br)o2)CC1`, “inactive”; that for `COc1cc(OC)c(NS(=O)(=O)c2cn(C)cn2)cc1Cl`, “inactive”. On the same count and under the same terms, the result for `CN(C(=O)CN1C(=O)S/C(=C\c2ccccc2F)C1=O)C1CCS(=O)(=O)C1` (stereo not drawn) reads “inactive”. On the same count and under the same terms, then `Cc1cc(C)cc(Oc2nc3c(C)cccn3c(=O)c2/C=C(\C#N)C(=O)NC2CCS(=O)(=O)C2)c1` (stereo not drawn), with 11.7 µM (active).

As for `Cc1nn(-c2ccccn2)c2c1C(c1ccncc1)C1=C(CC(C)(C)CC1=O)N2` (stereo not drawn), the Potency is 5.86 µM (active).

On to `CN1CCc2nc(SC(C(=O)O)c3ccccc3)c(C#N)c(-c3cccs3)c2C1` (stereo not drawn), for which the Potency entry is “inactive”.

Consider `Cc1ccc(CN(Cc2cccnc2)C(=S)Nc2cccc(Cl)c2C)cc1`, for which the Potency result is “inactive”.

Take `COC(=O)c1ccc2ccccc2c1OC1OC(CO)C(O)C(O)C1NC(C)=O` (stereo not drawn): the Potency is 10.4 µM (active). On the same count and under the same terms, the result for `O=C(CN1CCCCC1)Nc1ccccc1C(=O)NC1CC1` reads “inactive”.

For the compound `COc1ccc(NC(=O)CCCC2CCCCC2)c(OC)c1`, the Potency result was “inactive”. For `Cc1ccc(C)c(C(=O)COC(=O)Cn2[nH]c(=O)c3ccccc3c2=O)c1`, the Potency result was “inactive”. With `CN(CC(=O)Nc1ccc(F)c(F)c1F)C(=O)C1CC(=O)N(C2CCCC2)C1` (stereo not drawn), the Potency result was “inactive”. The same measure, in the same setting: then `Cc1cccc(-c2nc3ccc(C(=O)NCCN4CCN(C)CC4)cc3nc2-c2cccc(C)c2)c1`, with 11.7 µM (active); and `Cn1c2c(c(=O)n(C)c1=O)C(c1cccc(F)c1)C(C#N)=C(N)O2` (stereo not drawn), with “inactive”. Still for that read-out and setting: the result for `Cc1c(C=O)n(C)n(-c2ccccc2)c1=O` reads “inactive”. The same measure, in the same setting: the result for `O=C(NCCN1CCOCC1)Nc1cccc(Cl)c1` reads “inactive”; that for `CCCN(c1ccc(C)cc1)c1nc(=O)c2cccnc2s1`, 6.57 µM (active). Turning to `CCC(CCC(C)C1CCC2C3CC=C4CC(O)CC[C@@]4(C)C3CC[C@@]12C)C(C)C` (stereo partly drawn), the Potency result is “inactive”. Still for that read-out and setting: the result for `Cc1cccc(N2CCN(C(=O)c3cnn4c(C(F)F)cc(-c5ccccc5)nc34)CC2)c1C` reads “inactive”; that for `COc1ccccc1CNC(=O)COC(=O)c1sc(C)nc1C`, “inactive”; that for `Cc1cccc(NC(=S)NC(=O)c2ccc(Br)o2)c1`, “inactive”. For `CCCC(NC(=O)c1ccccc1)c1nc2ccccc2n1Cc1ccc(C(=O)OC)o1` (stereo not drawn), the Potency is 8.28 µM (active).

In the case of `CN(C)c1ccc(C=C2C(=O)OC3(CCCC3)OC2=O)cc1`, the Potency entry is “inactive”. Still for that read-out and setting: the result for `CCOc1ccc(Cn2nnc(C(=O)NCc3ccccc3)c2N)cc1` reads “inactive”; that for `O=C1C(=O)N(CCCN2CCOCC2)C(c2ccc([N+](=O)[O-])cc2)/C1=C(\O)c1ccc2c(c1)OCCO2` (stereo not drawn), “inactive”; that for `CCn1c(SCc2ccc(C)cc2)nnc1-c1nn(-c2ccccc2)ccc1=O`, 7.38 µM (active). The same measure, in the same setting: the result for `COc1cccc(CNC(=O)C2CC(=O)N(C3CCCCCCC3)C2)c1` (stereo not drawn) reads “inactive”.

As for `O=C(Nc1ccc(O)cc1)c1ccc(NC(=O)c2ccco2)cc1`, the Potency result is “inactive”. Still for that read-out and setting: the result for `CC(=O)c1c(C)oc2ccc(NS(=O)(=O)c3ccc(C(=O)O)cc3)cc12` reads “inactive”; that for `CCOc1cc(CN2CCN(C(=O)CC(C)C)CC2)ccc1OC`, “inactive”; that for `COC(=O)c1ccc(NC(=O)CSc2nncn2-c2cccnc2)cc1`, “inactive”. The same measure, in the same setting: then `COc1ccc(C(=O)NCC2CCCCC2)cc1S(=O)(=O)N1CCCC1`, with “inactive”; and `Cc1nc(Cl)cc(N/N=C/c2ccccc2)n1`, with “inactive”.

In the case of `COC(=O)c1ccc(COC(=O)c2cnc(Cl)c(Cl)c2)cc1`, the Potency result is “inactive”. On to `O=C(Cc1ccc(Cl)cc1)NCc1nc(-c2ccccc2)no1`, for which the activity change, negative = inhibition was -24.9% [at 1.15 µM] (inactive).

As to `COc1ccc2c(c1)c1nc3n(c(=O)c1n2CC(=O)Nc1ccccc1)CCS3`, the Potency entry was “inactive”. `O=C(NC1CCN(Cc2ccccc2)CC1)c1ccccc1F`: the activity change, negative = inhibition was 202% [at 5.75 µM] (inactive).

As for `CCOC(=O)C1CCN(C(=O)C2CCN(S(=O)(=O)N3CCCC3)CC2)CC1`, the Potency is 6.57 µM (active). As for `CCCC(=O)N1CCC(CCC(=O)NC2CC2)CC1`, the Potency entry is “inactive”. Same read-out and setting: the result for `CCOC(=O)C(O)(c1ccc(N=Cc2ccccc2O)c(C)c1)C(F)(F)F` (stereo not drawn) reads “inactive”. Take `Cc1sc2ncn(CC(=O)NCCN(C)C)c(=O)c2c1S(=O)(=O)N1CCC(C)CC1`: the Potency result was “inactive”.

As for `O=C(Nc1ccncc1)c1ccccc1[N+](=O)[O-]`, the Potency result is “inactive”. On to `CCOc1ccc(-c2n[nH]c(C)c2-c2ccccn2)c(O)c1`, for which the Potency result is “inactive”. Still for that read-out and setting: the result for `COCCNC(=O)c1ccc2nc(Cc3ccc(OC)c(OC)c3)oc2c1` reads “inactive”. The same measure, in the same setting: then `C=CCN1C2CCCC1CC(NC(=S)Nc1cccc(OC)c1)C2` (stereo not drawn), with “inactive”; and `COc1ccc(C(=O)Nc2ccc(C(=O)NCC3CCCO3)cc2)c(OC)c1OC` (stereo not drawn), with “inactive”; and `O=C(CC1C(=O)NCCN1CC(c1ccccc1)c1ccccc1)NCC1CCOCC1` (stereo not drawn), with “inactive”.

In the case of `CCOc1ccc(NC(=O)COc2ccc(C(=O)N3CCC(C(N)=O)CC3)cc2OC)cc1`, the Potency entry was “inactive”. `CCc1ccc(OCC(=O)OC(C)C(=O)NC2CC2)cc1` (stereo not drawn): the Potency result is “inactive”. Still for that read-out and setting: the result for `O=C(COC(=O)c1cccc(Cl)c1)Nc1ccc2[nH]c(=O)[nH]c2c1` reads “inactive”; that for `COc1ccc(-c2n[nH]c(C)c2-c2ccccc2OC)c(O)c1`, 11.7 µM (active).

Take `CCOc1ccc(CCNC(=O)COC(=O)CCS(=O)(=O)c2ccc(C)cc2)cc1OCC`: the Potency entry was “inactive”. Same read-out and setting: then `COc1ccc(C(CC(=O)N2CCN(c3ccccc3)CC2)c2c(O)cc(OC)cc2OC)cc1` (stereo not drawn), with 11.7 µM (active); and `Cc1ccc(OCC(=O)NC(C)c2ccccc2)cc1C` (stereo not drawn), with 5.22 µM (active); and `O=C(N/N=C/c1cccc(Br)c1)c1ccc(N2CCCC2=O)cc1`, with “inactive”. Same read-out and setting: the result for `Cc1oc2c(c1C(=O)N1CCOCC1)C(=O)c1ccccc1C2=O` reads 0.828 µM (active). On to `COc1ccc(N(CC(=O)N2CCCCCC2)S(=O)(=O)c2ccccc2)cc1`, for which the Potency result was “inactive”. Same read-out and setting: the result for `CC(=O)c1nn(-c2cccc(Br)c2)cc1C(=O)c1cccc2ccccc12` reads 6.57 µM (active); that for `Cc1cccc(-n2ncc(Cl)c(Cl)c2=O)c1`, “inactive”.

As to `Cc1nn(-c2ccccc2)c(C)c1C(=O)OCC(=O)NC(=O)NC1CCCCC1`, the Potency result was “inactive”.

As to `O=C(COC(=O)c1ccc(N2CCCC2=O)cc1)c1ccc(OC(F)F)cc1`, the Potency entry is “inactive”. The same measure, in the same setting: the result for `COC(OC)c1ccnc(SCc2ccccc2Cl)n1` reads “inactive”.
